Screens deposited in PubChem by The Scripps Research Institute Molecular Screening Center.
PLCg1 inh: blocks human PLC-gamma1 enzyme activity; P19174; purified PLC-gamma1, fluorogenic substrate, fluorescence; inhibition, % at 12.2 µM; 0.84% of 370,000 active; in the data active means inhibition above about 9.5%
ADAM17 inh: inhibits human ADAM17; P78536; recombinant ADAM17, EDANS/DABCYL FRET peptide cleavage; inhibition, % at 6.95 µM; 0.83% of 370,000 active; AID 720648;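 active means inhibition above the mean of compounds lying between control limits plus 3 SD, set per campaign, cut at about 8.5% in these data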;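 further: 0% = DMSO-only wells as the low control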
PLCb3 inh: inhibitors of human phospholipase C beta3. Q01970. Purified PLC-beta3, fluorogenic substrate, fluorescence. inhibition, % at 12.2 µM. 0.18% of 370,000 active; in the data active means inhibition above about 11%;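 further: 0% = median of compound wells on plate and 100% = full blocker control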
proKLK7 act: activates the human kallikrein-7 zymogen; P49862; purified proKLK7, EDANS-DABCYL substrate fluorescence; 100% is mature enzyme control, 0% vehicle; activation, % at 7 µM; 0.9% of 370,000 active;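 active means activation above the mean of all tested compounds plus 3 SD, computed per campaign excluding outliers beyond control limits, cut at about 13% in these data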
ADAM10 inh: inhibitors of human ADAM10. O14672. recombinant ADAM10, EDANS/DABCYL FRET peptide cleavage, 3 h. inhibition, % at 7 µM. 0.62% of 370,000 active. AID 720582;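 active means inhibition above a per-campaign cutoff equal to the mean of compounds falling between control-based bounds plus 3 SD, cut at about 20% in these data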;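 further: 0% = DMSO wells while the 100% control is not disclosed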
Target sequence (O14672 214-748 limits assumed): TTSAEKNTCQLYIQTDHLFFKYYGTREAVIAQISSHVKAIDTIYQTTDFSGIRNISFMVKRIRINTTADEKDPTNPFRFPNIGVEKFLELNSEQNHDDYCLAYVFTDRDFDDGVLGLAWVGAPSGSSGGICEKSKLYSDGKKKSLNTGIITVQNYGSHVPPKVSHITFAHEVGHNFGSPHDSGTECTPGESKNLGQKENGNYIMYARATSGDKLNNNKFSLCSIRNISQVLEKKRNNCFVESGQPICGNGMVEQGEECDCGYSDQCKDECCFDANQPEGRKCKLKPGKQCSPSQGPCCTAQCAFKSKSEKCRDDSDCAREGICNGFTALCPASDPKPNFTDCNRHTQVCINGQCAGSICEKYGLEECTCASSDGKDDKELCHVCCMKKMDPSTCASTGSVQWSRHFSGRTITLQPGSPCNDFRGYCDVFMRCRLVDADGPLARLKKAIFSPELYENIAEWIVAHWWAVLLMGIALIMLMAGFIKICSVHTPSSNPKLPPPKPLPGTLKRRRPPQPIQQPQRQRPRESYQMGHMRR
ADAM10 ctr: ADAM10 inhibition, counter-screen for ADAM17 exosite hits. shares compounds with ADAM17 inh. recombinant ADAM10, EDANS/DABCYL FRET peptide cleavage, 3 h. inhibition, % at 6.95 µM. 47% of 2,900 active. AID 743256;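 active means mean inhibition over the triplicate runs exceeds the activity threshold set in the earlier primary screen, cut at about 20% in these data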;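 further: 0% = DMSO wells and 100% = marimastat wells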
ADAM17 confirm: confirmation of inhibitors of human ADAM17. inhibition, % at 6.95 µM. shares compounds with ADAM17 inh. 65% of 2,900 active. AID 743257. recombinant ADAM17, EDANS/DABCYL QFRET peptide cleavage;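 active means mean inhibition across replicates above the hit cutoff set in the primary screen, cut at about 8.5% in these data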;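 further: 0% = DMSO wells and 100% = marimastat wells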
* hit, by the source's call; i = inactive; nt = no result given. Shown are actives, neighbours in structure and some others; about 2.9% of the full set was active somewhere.

SMILES	PLCg1 inh	ADAM17 inh	PLCb3 inh	proKLK7 act	ADAM10 inh	ADAM10 ctr	ADAM17 confirm
COC(=O)C1CN(Cc2cn(Cc3ccc(OC)cc3)nn2)CCS(=O)(=O)N1Cc1ccc(Cl)cc1 (stereo not drawn)	0	-1	0	0	-1	nt	nt
Cc1ccc(NC(=O)Cc2ccccc2Cl)cc1S(=O)(=O)N(C)C	2	2	1	-1	3	nt	nt
COc1ccc2oc(=O)c(C(=O)N3CCN(c4ccccc4)CC3)cc2c1	-22	-12	-28	1	-27	nt	nt
CCC(=O)NCCNc1nc2cc(C)c(C)cc2cc1C#N	-25	-40	-27	3	-145	nt	nt
CCOC(=O)CC(=O)CSCC(=O)Nc1ccc(C)cc1	0	9.1*	-9	-1	1	6	7
O=C(Nc1ccc2c(c1)CCC2)c1cccc(S(=O)(=O)N2CCN(c3ccccc3)CC2)c1	-8	9.1*	-12	-1	16	20*	15*
CCCCCCCCN1C(=O)[C@@H](CC(=O)NCc2cccc(C(F)(F)F)c2)C[C@@]2(C(=O)OC)C1=C[C@H](C(C)C)O[C@@H]2C1CC1	-1	-1	-2	0	0	nt	nt
Cc1cccc(Nc2nnc(SCC(=O)c3ccc(Br)s3)s2)c1C	2	12*	0	0	12	16	12*
CS(=O)(=O)N(CC(=O)Nc1cccc([N+](=O)[O-])c1)c1ccccc1	-1	0	2	0	1	nt	nt
O=C(Nc1ccccn1)c1cc(-c2ccc(Cl)s2)nc2ccccc12	-118	-45	-163	-49	-185	nt	nt
CC(C)N1CCCCC(NC(=O)c2cccc(F)c2)C1=O (stereo not drawn)	1	-1	3	1	2	nt	nt
CCCCCCCCN1CCS(=O)(=O)N(Cc2ccc(OC)cc2)C(C(=O)OC)C1 (stereo not drawn)	-2	5	3	0	9	nt	nt
Nc1ncccc1OCc1cccc(C(F)(F)F)c1	-1	-2	-8	0	-2	nt	nt
Cc1ccc(C)c(OCCC(=O)Nc2cccc(S(=O)(=O)N3CCCCC3)c2)c1	2	9.3*	-2	1	18	40*	21*
C[C@H](CO)N1C[C@H](C)[C@H](CN(C)C(=O)Nc2ccc(F)cc2)OCc2ccccc2-c2c(n(C)c3ccccc23)C1=O	7	-1	-1	1	8	nt	nt
O=C(c1cccc(F)c1)n1ccc2ccc(-c3ccc4ccn(Cc5ccccc5)c4c3)cc21	-32	-10	-50	-20	-35	nt	nt
CCN(CC)S(=O)(=O)c1ccc(NS(=O)(=O)c2ccc(F)cc2)cc1	1	-5	-4	0	-3	nt	nt
CNC(=O)CC1C(=O)N(c2ccc(Cl)cc2)C(=S)N1CCc1ccc(OC)c(OC)c1 (stereo not drawn)	7	8.7*	2	-1	13	14	7
O=C(Nc1ccc(S(=O)(=O)C(F)F)cc1)c1cccc(S(=O)(=O)N2CCOCC2)c1	9	12*	8	1	13	14	9.0*
O=C1NC[C@@H](Cc2cccc3ccccc23)N(CCCCC2CCCCC2)C1=O	0	11*	5	1	12	5	4
CCSc1nnc(NC(=O)CCc2ccc(OC)cc2)s1	6	9.1*	7	0	16	4	3
CCOc1ccc(NC(=O)COC(=O)c2cc(S(=O)(=O)N3CCCC3)ccc2C)cc1	8	9.4*	2	0	5	16	7
COC(=O)C1=C(C(=O)OC)[C@@]2([C@@H](Cc3ccc(C)cc3)Nc3ccccc3)C=C[C@@H]1O2	-1	6	-3	nt	13	nt	nt
O=C(CSc1nc2ccccc2o1)N/N=C/c1ccccc1	1	0	0	1	-3	nt	nt
COc1cc(NCc2ccccc2)c2ncn(Cc3ccccc3)c2c1	1	12*	-1	0	15	14	7
SMILES	PLCg1 inh	ADAM17 inh	PLCb3 inh	proKLK7 act	ADAM10 inh	ADAM10 ctr	ADAM17 confirm
OC[C@@H]1CN(Cc2ccc(-c3ccccc3)cc2)C[C@H](n2cnc3c(NCc4ccco4)ncnc32)O1	0	5	4	0	7	nt	nt
CCCN1C(=O)c2ccccc2NC1c1ccc(Cl)c(Cl)c1 (stereo not drawn)	-203	-243	-279	1	i	nt	nt
O=c1c(-c2ccc(O)cc2)coc2c([C@@H]3O[C@H](CO)[C@@H](O)[C@H](O)[C@H]3O)c(O)ccc12	-459	-165	i	12	i	nt	nt
Cc1ccc(CNC(=O)C(=O)NCC2OCCCN2S(=O)(=O)c2cccs2)cc1 (stereo not drawn)	0	11*	-4	1	4	-2	0
CCOc1ccc(C(=O)NCC2CCCO2)cc1OCC (stereo not drawn)	0	-1	2	-1	2	nt	nt
COc1ccc(F)cc1S(=O)(=O)Nc1ccc(C)cc1	6	11*	6	1	7	13	7
O=C(CSc1nc(=O)n(CCCN2CCOCC2)c2c1CCCC2)Nc1cccc([N+](=O)[O-])c1	3	-6	-11	0	-8	nt	nt
COc1ccc(S(=O)(=O)N2CCC[C@H]2C(=O)N2CCC[C@H]2C(=O)NCc2ccncc2)cc1C	4	4	6	0	-11	nt	nt
COC(=O)[C@]12C[C@H](CC(=O)NCc3cccs3)C(=O)N(Cc3ccco3)C1=C[C@H](COCc1ccccc1)O[C@@H]2C	0	-2	1	0	-2	nt	nt
O=C(COC(=O)c1cccc(NS(=O)(=O)/C=C/c2ccccc2)c1)Nc1ccccc1OC(F)F	0	9.9*	0	1	15	18	15*
COC(=O)c1cc2oc(C)cc2n1CC(=O)Nc1cc(C)cc(C)c1	0	9.6*	-6	5	8	-17	-6
O=C(NC(Nc1nc2ccc([N+](=O)[O-])cc2s1)(C(F)(F)F)C(F)(F)F)c1ccccc1Cl	-9	11*	-12	0	16	22*	13*
Cc1ccc(/C=N/NC(=O)C2CC(=O)N(c3ccccc3)C2)s1 (stereo not drawn)	8	10*	6	1	4	0	2
CC(C)CCN1C(=O)COc2ccccc2C1c1nnnn1-c1ccc2c(c1)OCCO2 (stereo not drawn)	-2	-6	4	0	-2	nt	nt
CN1C(=O)c2cccc3c(S(=O)(=O)NCCc4ccccc4)ccc1c23	i	-161	i	-2	-434	nt	nt
COc1cccc(NC(=O)Nc2c(-c3ccc(C(F)(F)F)cc3)nc3ncccn23)c1	-160	-25	-210	0	-86	nt	nt
CCN(CC)c1ccc(C2C(C(=O)Nc3ccccn3)=C(C)NC3=C2C(=O)CC(C)(C)C3)cc1 (stereo not drawn)	-159	-45	-218	7	-160	nt	nt
CCn1c(CC(=O)Nc2cccc(OC)c2)nnc1SCC(=O)N1CCN(c2ccccc2)CC1	8	12*	2	0	4	30*	18*
Cc1csc(SCC(=O)Nc2cccc(S(=O)(=O)N3CCOCC3)c2)n1	-1	-2	-3	0	3	nt	nt
